Active and inactive are the calls of the source.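 How the source made its calls, unless noted: active means response below a set limit, under 55% cells CD8-positive and vesicle-bound, and CD8 cells' 90th-percentile brightness under 279; inactive means the rest.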
Assays:
[1] = inhibitors of CD8+ T cell-vesicle binding, pilot screen, LFA-1/ICAM-1 modulator project, MLPCN validation set, flow cytometry (AID 2523); details: 2C mouse CD8+ T cells, at 7 µM, stronger effect = lower value; double positive events: measured here: CD8+/vesicle+ event percentage;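 on vesicle binding response: mean PE anti-B7-1 fluorescence of CD8+ cells relative to row control; 100% = QL9-loaded vesicles with DMSO vehicle in the same plate row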
[2] = biological target: Integrin beta-1 (Homo sapiens) + Integrin alpha-4 (Homo sapiens) (UniProt P13612+P05556); assay: inhibition of HUTS-21 binding to VLA-4, pilot screen, VLA-4 allosteric modulator project, U937 cells, HUTS-21 mAb, flow cytometry, validation set (AID 2674;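 active means inhibition above 50%, about 3 SD of the validation set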;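 further: antibody binding induced by the VLA-4 ligand LDV present at three times its Kd; 0% = LDV ligand with antibody and no compound and 100% = antibody without LDV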); details: HUTS-21 LIBS mAb binding, at 6.7 µM, stronger effect = higher value, binding induced by LDV ligand
Integrin beta-1 (Homo sapiens) + Integrin alpha-4 (Homo sapiens), sequence (P05556 whole entry, looked up): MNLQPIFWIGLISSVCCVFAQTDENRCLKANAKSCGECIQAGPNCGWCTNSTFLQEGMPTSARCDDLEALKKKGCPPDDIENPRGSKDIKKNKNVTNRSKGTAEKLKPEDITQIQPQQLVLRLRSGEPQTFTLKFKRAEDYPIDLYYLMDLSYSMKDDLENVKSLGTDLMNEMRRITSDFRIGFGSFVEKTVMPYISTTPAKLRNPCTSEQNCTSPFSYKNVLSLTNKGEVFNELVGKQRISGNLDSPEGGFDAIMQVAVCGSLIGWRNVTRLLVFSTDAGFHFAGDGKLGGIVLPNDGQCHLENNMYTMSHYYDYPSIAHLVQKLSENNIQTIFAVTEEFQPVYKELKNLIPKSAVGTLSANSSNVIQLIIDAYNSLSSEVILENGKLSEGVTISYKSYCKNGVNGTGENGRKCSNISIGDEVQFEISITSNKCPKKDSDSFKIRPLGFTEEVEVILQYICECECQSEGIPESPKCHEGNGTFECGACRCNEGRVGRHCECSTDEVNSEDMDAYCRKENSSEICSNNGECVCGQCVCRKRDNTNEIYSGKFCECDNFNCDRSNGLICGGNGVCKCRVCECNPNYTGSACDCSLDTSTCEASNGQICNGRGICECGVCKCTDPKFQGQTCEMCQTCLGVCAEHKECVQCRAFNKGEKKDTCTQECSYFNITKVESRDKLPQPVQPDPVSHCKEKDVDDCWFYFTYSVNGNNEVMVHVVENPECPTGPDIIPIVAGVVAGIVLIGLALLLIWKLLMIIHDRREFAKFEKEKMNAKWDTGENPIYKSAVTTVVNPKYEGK
Integrin beta-1 (Homo sapiens) + Integrin alpha-4 (Homo sapiens), sequence (P13612 whole entry, looked up): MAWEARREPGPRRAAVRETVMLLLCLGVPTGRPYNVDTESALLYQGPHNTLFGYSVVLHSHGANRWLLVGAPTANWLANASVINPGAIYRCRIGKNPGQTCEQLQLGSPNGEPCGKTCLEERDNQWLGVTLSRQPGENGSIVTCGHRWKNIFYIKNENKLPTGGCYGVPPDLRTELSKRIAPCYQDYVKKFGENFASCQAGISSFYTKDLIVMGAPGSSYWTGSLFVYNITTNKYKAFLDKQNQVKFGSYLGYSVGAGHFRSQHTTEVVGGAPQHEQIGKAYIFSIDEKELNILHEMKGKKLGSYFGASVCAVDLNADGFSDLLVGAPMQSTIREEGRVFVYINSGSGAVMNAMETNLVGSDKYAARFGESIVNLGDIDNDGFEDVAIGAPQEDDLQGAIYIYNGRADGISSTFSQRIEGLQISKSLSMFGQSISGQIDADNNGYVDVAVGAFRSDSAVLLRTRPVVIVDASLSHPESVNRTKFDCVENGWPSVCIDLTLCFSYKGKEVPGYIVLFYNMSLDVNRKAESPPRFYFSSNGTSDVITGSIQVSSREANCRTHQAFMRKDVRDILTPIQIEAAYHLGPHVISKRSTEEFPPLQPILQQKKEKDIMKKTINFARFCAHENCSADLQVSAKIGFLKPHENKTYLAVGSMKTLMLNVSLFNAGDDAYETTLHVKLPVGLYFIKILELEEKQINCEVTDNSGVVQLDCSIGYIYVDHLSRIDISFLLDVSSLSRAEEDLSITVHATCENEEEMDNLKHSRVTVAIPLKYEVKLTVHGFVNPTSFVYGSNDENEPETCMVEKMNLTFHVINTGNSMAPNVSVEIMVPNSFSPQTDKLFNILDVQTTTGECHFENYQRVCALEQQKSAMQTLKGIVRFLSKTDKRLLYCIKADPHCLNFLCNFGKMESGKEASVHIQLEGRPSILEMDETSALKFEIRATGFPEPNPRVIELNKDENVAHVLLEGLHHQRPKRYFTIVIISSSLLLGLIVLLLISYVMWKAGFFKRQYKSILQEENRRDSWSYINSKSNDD

[3] = superoxide lowering in aged yeast cells, pilot screen, validation compound set (AID 2706;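 active means superoxide response below 65% of plate, a cut near 3 SD across the whole screen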;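 further: yeast exposed to compound for one week at 30 degrees C before staining; 100% = mean of all compound wells on the same plate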); details: S. cerevisiae aging, superoxide DHE fluorescence; at 10 µM, stronger effect = lower value
[4] = biological target: Beta-adrenergic receptor kinase 1 (Homo sapiens) (UniProt P25098); assay: GRK2 binders displacing RNA aptamer, biochemical, validation, human GRK2, bead flow cytometry (AID 488806;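 active means aptamer binding inhibition above 30%, about 3 SD of noise from non-fluorescent compounds; inactive means inhibition at or below 30%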); details: bead-bound GRK2, FAM-aptamer displacement, at 10 µM, stronger effect = higher value
Beta-adrenergic receptor kinase 1 (Homo sapiens), sequence (P25098 whole entry, looked up): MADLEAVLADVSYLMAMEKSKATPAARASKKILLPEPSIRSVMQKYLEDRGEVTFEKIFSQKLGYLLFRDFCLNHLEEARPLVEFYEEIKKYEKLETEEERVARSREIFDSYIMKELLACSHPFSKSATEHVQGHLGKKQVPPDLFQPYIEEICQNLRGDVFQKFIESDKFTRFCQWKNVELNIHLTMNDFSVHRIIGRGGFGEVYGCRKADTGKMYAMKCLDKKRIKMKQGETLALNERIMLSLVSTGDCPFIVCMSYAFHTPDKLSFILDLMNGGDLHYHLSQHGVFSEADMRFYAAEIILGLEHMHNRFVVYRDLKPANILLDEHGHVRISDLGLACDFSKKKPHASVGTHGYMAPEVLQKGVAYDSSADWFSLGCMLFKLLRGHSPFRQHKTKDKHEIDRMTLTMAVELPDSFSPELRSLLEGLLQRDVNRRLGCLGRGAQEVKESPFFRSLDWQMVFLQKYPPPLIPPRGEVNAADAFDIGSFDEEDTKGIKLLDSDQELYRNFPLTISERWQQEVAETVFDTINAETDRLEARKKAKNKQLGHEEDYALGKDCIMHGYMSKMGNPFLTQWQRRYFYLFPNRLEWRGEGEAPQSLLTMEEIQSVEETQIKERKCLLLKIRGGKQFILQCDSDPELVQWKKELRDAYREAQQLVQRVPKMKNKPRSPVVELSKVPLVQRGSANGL

[5] = biological target: AP-2 complex subunit beta (Homo sapiens) (UniProt P63010); assay: inhibitors of arrestin peptide binding to AP2, pilot screen, biochemical, validation set, GST-AP2 beads, flow cytometry (AID 504541;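 active means inhibition above 54%, about 3 SD of non-fluorescent compounds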;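 further: AP2 carries R879A mutation and is captured from E. coli lysate; bead-bound FITC arrestin peptide fluorescence measuring arrestin peptide binding to AP2; 0% = DMSO wells and 100% = excess unlabeled arrestin peptide control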); details: FITC arrestin peptide, at 10 µM, stronger effect = higher value, AP2 beta2 appendage fragment, R879A mutant
AP-2 complex subunit beta (Homo sapiens), sequence (P63010 whole entry, looked up, the tested form may be a part, one chain of several): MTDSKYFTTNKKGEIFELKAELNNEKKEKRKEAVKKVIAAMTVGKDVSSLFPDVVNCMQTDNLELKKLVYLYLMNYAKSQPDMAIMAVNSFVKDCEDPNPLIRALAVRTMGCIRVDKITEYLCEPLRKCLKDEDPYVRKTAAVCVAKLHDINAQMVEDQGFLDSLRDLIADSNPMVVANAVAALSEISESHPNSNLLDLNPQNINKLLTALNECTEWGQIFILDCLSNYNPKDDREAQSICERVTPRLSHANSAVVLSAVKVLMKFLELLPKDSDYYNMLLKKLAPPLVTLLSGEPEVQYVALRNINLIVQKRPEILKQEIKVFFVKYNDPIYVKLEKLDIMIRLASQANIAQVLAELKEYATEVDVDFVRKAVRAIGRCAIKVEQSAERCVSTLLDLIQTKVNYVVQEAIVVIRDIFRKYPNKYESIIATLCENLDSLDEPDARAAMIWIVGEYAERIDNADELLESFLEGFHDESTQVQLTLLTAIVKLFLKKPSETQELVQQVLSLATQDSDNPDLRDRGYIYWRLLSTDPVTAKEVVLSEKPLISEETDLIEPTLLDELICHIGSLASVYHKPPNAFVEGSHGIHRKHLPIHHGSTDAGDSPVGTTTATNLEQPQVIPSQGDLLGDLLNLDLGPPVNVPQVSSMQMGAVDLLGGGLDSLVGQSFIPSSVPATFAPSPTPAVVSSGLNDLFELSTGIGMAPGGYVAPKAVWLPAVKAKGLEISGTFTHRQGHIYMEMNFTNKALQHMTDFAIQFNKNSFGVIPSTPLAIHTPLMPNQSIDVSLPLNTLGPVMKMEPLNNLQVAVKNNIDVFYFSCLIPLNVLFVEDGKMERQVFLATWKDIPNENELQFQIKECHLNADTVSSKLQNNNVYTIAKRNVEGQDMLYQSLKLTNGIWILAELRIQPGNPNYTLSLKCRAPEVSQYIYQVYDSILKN

[6] = yeast V-ATPase proton transport modulators, S. cerevisiae, pHLuorin, HTS validation (AID 504600; in the data active means response above about 15%;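 further: plate controls were DMSO for no effect and reference compound for full effect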); details: S. cerevisiae pHLuorin cytosolic pH, at 10 µM, stronger effect = higher value
[7] = tested on: anti-desmoglein-3 scFv antibody binding to human DSG3; assay: inhibitors of anti-DSG3 scFv binding to DSG3, pilot screen, biochemical, validation compound set, bead-based, flow cytometry (AID 588368;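 active means binding below the plate cutoff, the plate median minus 3 SD, with a reading above zero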;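 further: signal is the median channel fluorescence of bead-bound GFP antibody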); details: Protein G beads, DSG3-Fc, scFv-GFP binding, at 10 µM, stronger effect = lower value
[8] = inhibitors of fungal efflux pumps CDR1, CDR2, MDR1, pilot screen, validation compound set, multiplex, phenotypic (AID 588506;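 active means efflux inhibition above 0.42, the validation set average plus 4 SD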;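 further: Nile Red retained in cells so higher fluorescence means more efflux inhibition; 0 = negative control wells and 1 = enniatin B 25 µM full block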); details: S. cerevisiae pump-expressing triplex, Nile Red efflux flow cytometry; at 10 µM; stronger effect = higher value; the pumps come from Candida albicans
[9] = biological target: ATP-binding cassette sub-family B member 6 (Homo sapiens) (UniProt Q9NP58); assay: ABCB6 transporter inhibitors, pilot screen, K562-ABCB6 cells, flow cytometry, validation set (AID 588550;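 active means inhibition above the screen-wide mean plus 3 SD, about 51%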;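 further: 0% = DMSO wells and 100% = benzethonium chloride 70 µM positive control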); details: K562-ABCB6 porphyrin accumulation, 1 h, at 10 µM, stronger effect = higher value
ATP-binding cassette sub-family B member 6 (Homo sapiens), sequence (Q9NP58 whole entry, looked up): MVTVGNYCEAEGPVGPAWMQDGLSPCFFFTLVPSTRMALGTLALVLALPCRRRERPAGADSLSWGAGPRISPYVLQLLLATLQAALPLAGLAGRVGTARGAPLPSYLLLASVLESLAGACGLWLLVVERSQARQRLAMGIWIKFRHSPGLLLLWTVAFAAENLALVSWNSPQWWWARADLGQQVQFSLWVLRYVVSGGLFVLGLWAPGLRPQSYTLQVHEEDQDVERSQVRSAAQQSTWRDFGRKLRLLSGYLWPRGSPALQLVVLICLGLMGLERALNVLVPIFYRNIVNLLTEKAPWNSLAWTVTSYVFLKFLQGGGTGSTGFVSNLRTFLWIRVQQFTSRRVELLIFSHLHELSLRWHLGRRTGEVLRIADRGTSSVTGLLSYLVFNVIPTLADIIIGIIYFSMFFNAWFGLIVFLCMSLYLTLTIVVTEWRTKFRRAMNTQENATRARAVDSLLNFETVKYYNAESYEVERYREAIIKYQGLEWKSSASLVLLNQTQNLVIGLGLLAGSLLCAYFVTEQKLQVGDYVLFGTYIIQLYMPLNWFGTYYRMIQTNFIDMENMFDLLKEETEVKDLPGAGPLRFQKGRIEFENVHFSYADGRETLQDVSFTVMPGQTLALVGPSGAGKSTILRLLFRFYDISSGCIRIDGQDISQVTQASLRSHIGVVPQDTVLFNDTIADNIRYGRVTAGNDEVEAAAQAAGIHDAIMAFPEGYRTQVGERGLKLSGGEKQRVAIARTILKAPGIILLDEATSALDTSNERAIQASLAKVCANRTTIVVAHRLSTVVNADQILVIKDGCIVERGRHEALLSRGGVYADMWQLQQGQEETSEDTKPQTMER

[10] = promoters of myeloid differentiation in arrested cells, primary screen, cell-based, GFP/MAC1 double positive, flow cytometry, validation set (AID 588685;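 active means differentiation response of at least 50%, scaled between solvent and reference control, from cells with both markers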;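 further: compound exposure lasts four days before antibody staining and flow analysis; 0% = DMSO wells and 100% = 5 µM fulvestrant positive control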); details: ER-HoxA9 marrow cells, stronger effect = higher value, normalized: vehicle 0, fulvestrant 100
[11] = biological target: Beta-2 adrenergic receptor (Homo sapiens) (UniProt P07550); assay: beta2AR agonists driving receptor internalization, pilot screen, cell-based, FAP fluorogen, flow cytometry, validation set (AID 504459;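 active means percent response above 42, roughly 3 SD of non-fluorescent test compounds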;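 further: agonist-driven loss of surface beta2AR via internalization measured by FAP dye flow cytometry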); details: Am2.2-beta2AR cells, FAP surface receptor flow cytometry; at 10 µM; stronger effect = higher value
Beta-2 adrenergic receptor (Homo sapiens), sequence (P07550 whole entry, looked up): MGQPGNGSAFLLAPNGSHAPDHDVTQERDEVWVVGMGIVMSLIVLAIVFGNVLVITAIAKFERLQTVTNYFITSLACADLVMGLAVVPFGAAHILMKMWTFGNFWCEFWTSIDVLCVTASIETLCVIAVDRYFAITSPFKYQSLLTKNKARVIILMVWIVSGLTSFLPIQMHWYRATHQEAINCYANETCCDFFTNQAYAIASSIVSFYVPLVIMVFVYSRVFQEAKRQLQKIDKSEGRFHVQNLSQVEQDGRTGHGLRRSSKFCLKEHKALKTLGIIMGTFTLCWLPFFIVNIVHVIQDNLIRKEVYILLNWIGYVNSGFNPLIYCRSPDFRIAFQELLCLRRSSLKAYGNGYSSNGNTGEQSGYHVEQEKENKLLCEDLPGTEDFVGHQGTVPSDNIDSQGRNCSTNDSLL

Oc1ccc(/C=C/c2cc(O)cc(O)c2)cc1
52.4%: double positive events [1]
inactive: vesicle binding response [1] 225% | inhibition [2] -6.77% | superoxide response (% of plate) [3] 96.3% | aptamer binding inhibition [4] 2% | inhibition [5] 7.43% | response [6] -1.9% | binding (% of control) [7] 97.2% | efflux inhibition (fraction of control) [8] -0.43 | inhibition [9] 6% | differentiation response [10] -16.4%

OCC1(CCOc2ccccc2)CCN(CCCn2cccn2)CC1
inactive: vesicle binding response [1] 287% | inhibition [2] 11.9% | superoxide response (% of plate) [3] 86.7% | aptamer binding inhibition [4] 0% | response [11] 22.2% | inhibition [5] -9.04% | response [6] 3.24% | binding (% of control) [7] 101% | efflux inhibition (fraction of control) [8] -0.39 | inhibition [9] 4% | differentiation response [10] 7.2%
62.6%: double positive events [1]

CCN(CC)CCN1C(=O)C(=O)/C(=C(/O)c2c(C)[nH]c(C(=O)OC)c2C)C1c1cccnc1 (stereo not given)
60.5%: double positive events [1]
inactive: vesicle binding response [1] 235% | inhibition [2] -19.5% | superoxide response (% of plate) [3] 95.2% | aptamer binding inhibition [4] 4% | response [11] 13.3% | inhibition [5] 0.35% | response [6] -2.49% | binding (% of control) [7] 103% | efflux inhibition (fraction of control) [8] 0.05 | inhibition [9] 9% | differentiation response [10] -12%

CN(C)CCN(Cc1cccs1)c1ccccn1
inactive: vesicle binding response [1] 165% | inhibition [2] 13.8% | superoxide response (% of plate) [3] 113% | aptamer binding inhibition [4] 2% | inhibition [5] -17.1% | response [6] 8.75% | binding (% of control) [7] 101% | efflux inhibition (fraction of control) [8] 0.18 | inhibition [9] 8% | differentiation response [10] -21.2%
52.7%: double positive events [1]

Nc1ncnc2c1ncn2C1OC(CO)C(O)C1O (stereo not given)
48.3%: double positive events [1]
inactive: vesicle binding response [1] 175% | inhibition [2] -6.77% | superoxide response (% of plate) [3] 102% | aptamer binding inhibition [4] 3% | inhibition [5] -4.3% | response [6] 0.12% | binding (% of control) [7] 110% | efflux inhibition (fraction of control) [8] -0.01 | inhibition [9] 5% | differentiation response [10] -18%

Oc1[nH]c2ccccc2c1N=Nc1ccccc1
49.4%: double positive events [1]
inactive: vesicle binding response [1] 168% | inhibition [2] 9.09% | superoxide response (% of plate) [3] 104% | aptamer binding inhibition [4] 3% | inhibition [5] -8.96% | response [6] -2.64% | binding (% of control) [7] 103% | efflux inhibition (fraction of control) [8] -0.35 | inhibition [9] 10% | differentiation response [10] -8.27%

Cc1ccc(OCCSc2ncccn2)c(C)c1
inactive: vesicle binding response [1] 186% | inhibition [2] 3.49% | superoxide response (% of plate) [3] 114% | aptamer binding inhibition [4] 1% | inhibition [5] -11.2% | response [6] 12.3% | binding (% of control) [7] 98% | efflux inhibition (fraction of control) [8] 0.14 | inhibition [9] 10% | differentiation response [10] -13.1%
49.1%: double positive events [1]

COc1cccc(OC2OC3COC(C)(C)OC3C(O)C2NC(C)=O)c1 (stereo not given)
63.6%: double positive events [1]
inactive: vesicle binding response [1] 203% | inhibition [2] 5.61% | superoxide response (% of plate) [3] 97.8% | aptamer binding inhibition [4] 2% | response [11] 2.82% | inhibition [5] 2.96% | response [6] 6.08% | binding (% of control) [7] 103% | efflux inhibition (fraction of control) [8] 0.1 | inhibition [9] 30% | differentiation response [10] -11.9%

COc1c2occc2c(OC)c2c(=O)cc(C(F)(F)C(F)(F)F)oc12
inactive: vesicle binding response [1] 156% | inhibition [2] 3.49% | superoxide response (% of plate) [3] 123% | aptamer binding inhibition [4] 2% | inhibition [5] -6.1% | response [6] -16% | binding (% of control) [7] 103% | efflux inhibition (fraction of control) [8] 0.03 | inhibition [9] 9% | differentiation response [10] -16.4%
50%: double positive events [1]

COc1ccc(-c2c(NC(=O)c3ccco3)n(C)c3ccccc3c2=O)cc1
inactive: vesicle binding response [1] 125% | inhibition [2] -1.09% | superoxide response (% of plate) [3] 102% | aptamer binding inhibition [4] 3% | response [11] 5.47% | inhibition [5] -5.24% | response [6] -3.79% | binding (% of control) [7] 99.6% | efflux inhibition (fraction of control) [8] -0.37 | inhibition [9] -2% | differentiation response [10] -7.5%
58.6%: double positive events [1]

CCCCC[C@H](O)/C=C/[C@@H]1[C@@H](C/C=C\CCCC(=O)O)[C@@H](O)C[C@H]1O
inactive: vesicle binding response [1] 106% | inhibition [2] -49.3% | superoxide response (% of plate) [3] 96.5% | aptamer binding inhibition [4] 1% | response [11] -3.9% | inhibition [5] -12.4% | response [6] -1.19% | binding (% of control) [7] 98.8% | efflux inhibition (fraction of control) [8] 0.045 | inhibition [9] 1% | differentiation response [10] -11.9%
60.4%: double positive events [1]

Cc1ccc2c(c1)C(O)(CC(=O)/C=C/C=C/c1ccccc1)C(=O)N2 (stereo not given)
63.9%: double positive events [1]
inactive: vesicle binding response [1] 759% | inhibition [2] -4.6% | superoxide response (% of plate) [3] 111% | aptamer binding inhibition [4] 2% | response [11] -0.9% | inhibition [5] 4.01% | response [6] -1.15% | binding (% of control) [7] 99% | efflux inhibition (fraction of control) [8] -0.26 | inhibition [9] -7% | differentiation response [10] 2.2%

COc1ccc(/C=C2\CCc3ccccc3C2=O)c(OC)c1OC
inactive: vesicle binding response [1] 262% | inhibition [2] 2.3% | superoxide response (% of plate) [3] 94.8% | aptamer binding inhibition [4] 3% | response [11] -0.85% | inhibition [5] -2.94% | response [6] 5.35% | binding (% of control) [7] 102% | efflux inhibition (fraction of control) [8] 0.15 | inhibition [9] 5% | differentiation response [10] 31.2%
68.5%: double positive events [1]
